Experimental findings from PubChem BioAssay are described below.

The nature of assay [1]: binders of probe aFSTL3 on microarray, primary screen, stem cell growth factor project, biochemical, small-molecule microarray, fluorescence 635/667 (AID 1064).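 Note: measures binding of the biotinylated anti-FSTL3 antibody to printed compounds.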 As to conditions: higher = more signal.
Assay [2] can be described thus: binders from COS7 lysate, DM2A8 probe, primary screen, torsin A project, cell lysate, small-molecule microarray, fluorescence 635/667 (AID 1065). As to conditions: higher = more signal, COS7 lysate expressing mutant human TOR1A.
Assay [3] in a line: binders of probe aFGF2 on microarray, primary screen, stem cell growth factor project, biochemical, small-molecule microarray, fluorescence 635/667 (AID 1067).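 Note: measures binding of biotinylated aFGF2 protein to printed compounds on slides; z-score merges feature fluorescence and signal-to-noise across triplicate slides.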 The conditions noted are these: higher = more signal.
Assay [4] in a line: binders of probe aFGF10 on microarray, primary screen, stem cell growth factor project, biochemical, small-molecule microarray, fluorescence 635/667 (AID 1071).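 Note: score merges 667 nm spot intensity and signal to noise from triplicate slides.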 The conditions noted are these: higher = more signal.
The target of assay [5] is Neurogenic locus notch homolog protein 2 (Homo sapiens) (UniProt Q04721). Kind of assay: Notch2 binders on small-molecule microarrays, primary screen, biochemical, small-molecule microarray, 635 nm fluorescence, stem cell growth factors (AID 1073). As to conditions: Notch2 binding, higher = more signal.
Chain of Neurogenic locus notch homolog protein 2 (Homo sapiens) (Q04721 whole entry, looked up, canonical isoform): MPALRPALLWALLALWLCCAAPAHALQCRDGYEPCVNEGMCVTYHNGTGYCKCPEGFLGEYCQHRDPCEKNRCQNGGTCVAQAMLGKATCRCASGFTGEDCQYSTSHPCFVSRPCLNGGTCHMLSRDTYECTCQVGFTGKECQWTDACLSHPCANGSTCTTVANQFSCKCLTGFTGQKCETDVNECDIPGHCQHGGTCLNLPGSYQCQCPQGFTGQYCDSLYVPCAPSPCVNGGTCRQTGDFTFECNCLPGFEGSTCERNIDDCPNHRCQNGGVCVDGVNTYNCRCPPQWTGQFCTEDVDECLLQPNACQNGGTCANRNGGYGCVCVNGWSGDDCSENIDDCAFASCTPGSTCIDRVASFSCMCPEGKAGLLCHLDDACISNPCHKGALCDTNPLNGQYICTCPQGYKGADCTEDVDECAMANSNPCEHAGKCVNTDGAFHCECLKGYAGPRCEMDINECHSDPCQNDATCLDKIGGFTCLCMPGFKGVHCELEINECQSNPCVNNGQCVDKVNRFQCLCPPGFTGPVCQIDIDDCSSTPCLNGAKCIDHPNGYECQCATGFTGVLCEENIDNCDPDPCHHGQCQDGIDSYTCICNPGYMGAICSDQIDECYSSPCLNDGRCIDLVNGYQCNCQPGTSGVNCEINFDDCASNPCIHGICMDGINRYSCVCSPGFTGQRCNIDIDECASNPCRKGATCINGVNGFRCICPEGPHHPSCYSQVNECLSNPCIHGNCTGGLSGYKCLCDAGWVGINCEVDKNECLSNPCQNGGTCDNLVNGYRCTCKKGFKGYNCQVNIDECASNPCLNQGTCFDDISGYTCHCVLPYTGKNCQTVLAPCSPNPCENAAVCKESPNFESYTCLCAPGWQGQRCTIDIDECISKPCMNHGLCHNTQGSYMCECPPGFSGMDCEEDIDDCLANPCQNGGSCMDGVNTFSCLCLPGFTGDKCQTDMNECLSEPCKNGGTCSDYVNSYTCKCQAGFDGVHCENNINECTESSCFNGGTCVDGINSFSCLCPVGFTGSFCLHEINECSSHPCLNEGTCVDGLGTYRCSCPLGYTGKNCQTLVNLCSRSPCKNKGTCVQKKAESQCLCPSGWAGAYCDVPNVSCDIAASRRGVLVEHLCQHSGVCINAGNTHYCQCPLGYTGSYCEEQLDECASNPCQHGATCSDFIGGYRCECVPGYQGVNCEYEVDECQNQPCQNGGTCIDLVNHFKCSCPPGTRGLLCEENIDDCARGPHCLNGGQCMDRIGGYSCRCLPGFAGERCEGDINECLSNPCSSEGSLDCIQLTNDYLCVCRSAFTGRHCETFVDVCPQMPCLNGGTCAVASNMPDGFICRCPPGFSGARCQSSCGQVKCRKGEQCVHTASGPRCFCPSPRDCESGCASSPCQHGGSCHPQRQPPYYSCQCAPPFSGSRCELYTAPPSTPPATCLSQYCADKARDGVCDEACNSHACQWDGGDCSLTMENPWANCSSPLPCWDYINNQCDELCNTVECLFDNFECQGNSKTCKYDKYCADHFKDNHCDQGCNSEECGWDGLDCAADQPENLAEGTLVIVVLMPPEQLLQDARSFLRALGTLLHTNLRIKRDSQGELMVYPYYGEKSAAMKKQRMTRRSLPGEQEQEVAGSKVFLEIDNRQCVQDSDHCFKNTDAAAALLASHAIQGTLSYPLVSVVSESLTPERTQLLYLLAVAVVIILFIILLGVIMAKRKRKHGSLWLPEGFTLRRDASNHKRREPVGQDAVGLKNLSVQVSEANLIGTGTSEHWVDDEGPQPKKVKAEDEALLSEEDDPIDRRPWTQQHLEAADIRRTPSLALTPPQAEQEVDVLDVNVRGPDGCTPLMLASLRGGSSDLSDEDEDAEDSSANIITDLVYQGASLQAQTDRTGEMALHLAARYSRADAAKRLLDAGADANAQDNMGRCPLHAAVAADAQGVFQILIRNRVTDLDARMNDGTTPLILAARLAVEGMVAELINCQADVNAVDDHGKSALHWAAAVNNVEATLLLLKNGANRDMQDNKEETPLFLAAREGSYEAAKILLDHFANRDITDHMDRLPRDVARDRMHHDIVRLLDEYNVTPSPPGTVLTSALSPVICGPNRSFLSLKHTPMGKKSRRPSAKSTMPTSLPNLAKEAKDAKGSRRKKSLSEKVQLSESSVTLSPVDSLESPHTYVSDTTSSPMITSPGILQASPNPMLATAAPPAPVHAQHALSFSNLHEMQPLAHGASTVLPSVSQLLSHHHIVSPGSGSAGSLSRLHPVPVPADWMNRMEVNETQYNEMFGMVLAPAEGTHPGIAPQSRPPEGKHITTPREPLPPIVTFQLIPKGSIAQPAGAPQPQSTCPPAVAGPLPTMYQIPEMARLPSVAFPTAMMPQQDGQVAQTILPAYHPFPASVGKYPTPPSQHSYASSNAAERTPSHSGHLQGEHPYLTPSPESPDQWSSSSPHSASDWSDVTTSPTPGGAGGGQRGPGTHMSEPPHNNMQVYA
The target in assay [6] is Pro-neuregulin-1, membrane-bound isoform (Homo sapiens) (UniProt Q02297). Kind of assay: NRG1 binders on small-molecule microarrays, primary screen, psychiatric disease protein project, biochemical, small-molecule microarray, fluorescence 635/667 (AID 1075).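 Note: score combines 667 nm spot fluorescence with signal to noise.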 The conditions noted are these: NRG1 binding, 635 nm fluorescence, higher = more signal.
Chain of Pro-neuregulin-1, membrane-bound isoform (Homo sapiens) (Q02297 whole entry, looked up, the tested form may be a part, canonical isoform): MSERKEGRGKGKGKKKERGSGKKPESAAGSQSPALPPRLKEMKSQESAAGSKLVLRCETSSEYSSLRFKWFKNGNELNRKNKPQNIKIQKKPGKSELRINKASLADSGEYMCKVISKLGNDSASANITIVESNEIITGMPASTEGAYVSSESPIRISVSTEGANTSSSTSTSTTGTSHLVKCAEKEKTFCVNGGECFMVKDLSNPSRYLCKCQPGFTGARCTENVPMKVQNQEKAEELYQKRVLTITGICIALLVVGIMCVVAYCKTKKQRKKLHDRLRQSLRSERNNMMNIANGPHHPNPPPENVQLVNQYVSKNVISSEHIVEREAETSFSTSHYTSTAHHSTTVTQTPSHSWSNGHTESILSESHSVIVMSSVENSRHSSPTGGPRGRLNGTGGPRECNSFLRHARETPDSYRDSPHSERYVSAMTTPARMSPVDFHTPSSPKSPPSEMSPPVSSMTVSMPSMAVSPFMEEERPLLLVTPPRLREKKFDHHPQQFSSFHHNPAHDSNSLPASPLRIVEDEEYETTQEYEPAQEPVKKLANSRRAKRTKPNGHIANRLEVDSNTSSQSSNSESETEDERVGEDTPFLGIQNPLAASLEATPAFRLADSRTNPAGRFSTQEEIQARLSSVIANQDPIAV
Assay [7] has as its system Neuregulin-1 EGF-like domain. Kind of assay: binders of neuregulin-1 EGF-like domain, primary screen, biochemical, small-molecule microarray, 635 nm fluorescence (AID 1081).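 Note: binding of the protein to compounds printed on small-molecule microarray slides.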 The conditions noted are these: small-molecule microarray binding, higher = more signal.
Assay [8] can be described thus: FRG1 promoter luciferase signal modulators, primary screen, FRG1 inhibition for FSHD, cell-based, C2C12 myotubes, firefly/Renilla luciferase, luminescence (AID 1084). As to conditions: higher = more signal, called active from +8 up or from −8 down.
Assay [9] in a line: binders of probe aFST on microarray, primary screen, stem cell growth factor project, biochemical, small-molecule microarray, fluorescence 635/667 (AID 1086).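 Note: score merges 667 nm fluorescence with signal-to-noise of each printed compound spot.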 The conditions noted are these: higher = more signal.
Assay [10] is described as follows: binders of probe aHhip on microarray, primary screen, stem cell growth factor project, biochemical, small-molecule microarray, fluorescence 635/667 (AID 1087).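 Note: score merges spot fluorescence at 667nm with spot signal to noise ratio.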 As to conditions: higher = more signal.
Assay [11] has as its system PRMT1 (protein arginine N-methyltransferase 1). Kind of assay: PRMT1 binders on small-molecule microarrays, primary screen, biochemical, small-molecule microarray, 635 nm fluorescence (AID 1088).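 Note: binding of Prmt1 protein to compounds spotted on small-molecule microarray slides.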 As to conditions: small-molecule microarray binding, higher = more signal.
A short description of assay [12]: yeast growth modulation, basal conditions, primary screen, YJM789 clinical isolate, OD600, 24 h (AID 1089).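 Note: growth of clinical yeast isolate S. cerevisiae YJM 789 seeded 1000 cells per well; test concentration not given here.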 The conditions noted are these: S. cerevisiae YJM789 growth, higher = more signal, called active from +8 up or from −8 down.
Assay [13] in a line: fission yeast growth modulation, primary screen, strain 972, OD600, 24 h, no modulator (AID 1090).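 Note: basal condition with compound alone and no growth modifier present; test concentration not given here.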 As to conditions: S. pombe 972 growth, higher = more signal, called active from +8 up or from −8 down.
A short description of assay [14]: S. cerevisiae growth modulation with rapamycin, primary screen, strain BY4716, OD600, 96 h (AID 1091). Note: test concentration not given here. The conditions noted are these: higher = more signal, called active from +8 up or from −8 down.
Assay [15] deals with Torsin-1A-interacting protein 2 (Homo sapiens) (UniProt Q8NFQ8). Kind of assay: LULL1 binders on small-molecule microarray, primary screen, cell lysate, human LULL1 lysate, 635/667 nm fluorescence (AID 1092).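 Note: probe is lysate of COS7 cells overexpressing human LULL1; score merges per-feature 667 nm fluorescence with signal-to-noise.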 The conditions noted are these: hLULL1 lysate binding, 635 nm fluorescence, higher = more signal.
Chain of Torsin-1A-interacting protein 2 (Homo sapiens) (Q8NFQ8 whole entry, looked up): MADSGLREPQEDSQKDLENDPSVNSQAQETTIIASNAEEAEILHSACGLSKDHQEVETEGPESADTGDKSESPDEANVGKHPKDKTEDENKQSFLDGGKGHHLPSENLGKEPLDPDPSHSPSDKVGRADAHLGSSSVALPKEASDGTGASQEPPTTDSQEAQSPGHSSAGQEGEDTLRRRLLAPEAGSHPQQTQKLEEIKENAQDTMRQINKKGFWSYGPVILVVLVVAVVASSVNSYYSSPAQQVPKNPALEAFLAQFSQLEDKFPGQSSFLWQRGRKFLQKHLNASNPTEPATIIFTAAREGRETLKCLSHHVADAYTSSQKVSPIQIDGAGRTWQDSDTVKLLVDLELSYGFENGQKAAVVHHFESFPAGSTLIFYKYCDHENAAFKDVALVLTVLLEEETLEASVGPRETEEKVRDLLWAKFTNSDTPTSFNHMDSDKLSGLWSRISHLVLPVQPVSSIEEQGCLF
Assay [16] in a line: E. coli growth modulation, two-sided OD650, primary screen, E. coli filamentation project, strain DRC41, 24 h (AID 1093).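 Note: MC1000 strain lacking acrAB efflux and sulA so SOS filamentation is blocked; test concentration not given here.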 The conditions noted are these: OD650, 24 h, higher = more signal, called active from +8 up or from −8 down.
Assay [17] can be described thus: small-molecule microarray binders of probe aLefty2, primary screen, biochemical, biotinylated probe, 635/667 nm fluorescence (AID 1094).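 Note: score merges spot fluorescence near 667 nm with spot signal-to-noise ratio.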 The conditions noted are these: higher = more signal.
For assay [18], the system named is Noggin (protein binding on small-molecule microarray). Kind of assay: Noggin binders on small-molecule microarray, primary screen, biochemical, 635/667 nm fluorescence (AID 1095).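 Note: score merges 667 nm feature fluorescence with signal to noise over triplicate slides.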 The conditions noted are these: 635 nm fluorescence, higher = more signal.
For assay [19], the target named is Neurogenic locus notch homolog protein 3 (Homo sapiens) (UniProt Q9UM47). Kind of assay: NOTCH3 binders on small-molecule microarray, primary screen, biochemical, 635/667 nm fluorescence (AID 1096). The conditions noted are these: NOTCH3 binding, 635 nm fluorescence, higher = more signal.
Assay [20] is described as follows: small-molecule microarray binders of probe aEGFR, primary screen, biochemical, biotinylated probe, 635/667 nm fluorescence (AID 1097).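 Note: probe is a biotinylated anti-EGFR antibody binding compounds printed on slides; score combines fluorescence near 667 nm and signal to noise of each spot.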 As to conditions: higher = more signal.

SMILES strings stand for the structures. Calls of active or inactive are those of the source.

For the molecule `CC(C)C[C@@H]1NC(=O)[C@@H]2C[C@H](C(=O)NCCCCN(C)C)[C@H](c3ccc(O)cc3)N2C1=O`, the composite z-score was 0.493 in assay [1]; -0.202 in assay [2]; -0.167 in assay [3]; -1.02 in assay [4]; -1.32 in [5]; -0.343 in [6]. The composite z-score was 0.443 in assay [7]; -0.819 in assay [9]; -0.0296 in [10]; 0.577 in assay [11]; 0.218 in [15]; 0.0566 in assay [17]. Moreover, the results for the composite z-score in assay [18], in [19] and in [20] were 0.118, -0.531 and -0.218, respectively. The z-score in assay [8] was 1.92 (inactive); in assay [12], -0.145 (inactive); in [13], 1.36 (inactive); in [14], -0.367 (inactive); in [16], -0.0929 (inactive).

Take `COCC1C2CC[C@H]3C(OCc4ccc(F)cc4C(F)(F)F)OC[C@]4(C)[C@H]3C2=C(CN4C(=O)OC(C)(C)C)[C@H](C)C1COC` (stereo not given in full): the composite z-score in assay [1] amounted to 0.409; in assay [2], 0.0838; in assay [3], 0.0807; in [4] it was 0.224; in [5], 1.58; in assay [6], 2.05. Also, the composite z-score is 0.782 in assay [7]; 0.945 in assay [9]; -0.0672 in [10]; 0.61 in assay [11]; 3.48 in assay [15]; 0.522 in assay [17]. Also, the composite z-score in assay [18] was -0.761; in assay [19] it was 0.96; in assay [20] it was 0.0598. Also, the z-score was -0.255 (inactive) in assay [8]; -0.886 (inactive) in assay [12]; 1.04 (inactive) in assay [13]; -0.2 (inactive) in assay [14]; -1.02 (inactive) in [16].

For `CCCNC(=O)[C@@]1(C)c2ccccc2C(=O)N(Cc2cc(C(F)(F)F)cc(C(F)(F)F)c2)[C@H]1c1ccc(CO)cc1`, the composite z-score in [1] is 0.177; in [2], -0.0656; in [3], -0.0653; in assay [4] it was 0.108; in assay [5] it was -0.626; in assay [6] it was 1.68. Also, the composite z-score was 1.37 in assay [7]; -0.0368 in [9]; -0.0645 in [10]; 1.43 in [11]; 2.59 in [15]; -0.119 in assay [17]. Also, the composite z-score in assay [18] is -0.675; in [19] it was -0.131; in [20] it was -0.137. In addition, the z-score in assay [8] is 0.0565 (inactive); in assay [12], 0.0841 (inactive); in assay [13] it was -0.25 (inactive); in assay [14], -0.49 (inactive); in assay [16], -0.667 (inactive).

Regarding `C=C(CCCC)C(=O)CC[C@@H](OC(=O)c1ccccc1-c1ccccc1C(=O)O)c1ccc(CO)o1`, the composite z-score in assay [1] is -0.241; in [2] it was -0.141; in assay [3], -0.0291; in [4] it was 0.45; in assay [5] it was 0.629; in assay [6] it was 0.504. Further, the composite z-score amounted to 0.989 in assay [7]; 0.137 in assay [9]; 0.192 in assay [10]; 1.56 in [11]; 0.779 in [15]; 0.0202 in assay [17]. Further, the composite z-score in assay [18] was determined as 1.24; in [19] it was 0.534; in assay [20], 0.0068. In addition, the z-score in [8] is -0.161 (inactive); in assay [12], -0.516 (inactive); in [13] it was -0.0561 (inactive); in assay [14], -0.667 (inactive); in [16], 0.122 (inactive).

With `C=CCC(OC(C)=O)[C@@H]1[C@@H](N(Cc2cc3ccccc3o2)C(=O)c2ccc(-c3ccccc3)cc2)c2cc(OCCCO)ccc2N1C(=O)Cc1ccc2ccccc2c1` (stereo not given in full), the composite z-score in assay [1] is 0.179; in assay [2], -0.499; in [3], -0.0428; in assay [4] it was 0.101; in assay [5] it was -0.14; in [6], -0.0892. The composite z-score in [7] was -0.5; in assay [9], 0.261; in assay [10], 0.17; in assay [11], -0.598; in assay [15], 0.898; in assay [17] it was -0.166. Also, the figures for the composite z-score in assay [18], in assay [19] and in assay [20] were -0.125, -0.376 and -0.166, respectively. In addition, the z-score in assay [8] is -1.28 (inactive); in assay [12] it was 1.06 (inactive); in [13] it was 0.263 (inactive); in assay [14], 1.49 (inactive); in assay [16], 0.0672 (inactive).
